In the assay the target is Trypsin (Sus scrofa) (UniProt P00761). Nature of the assay: porcine trypsin inhibitors, dose response, selectivity assay for Rce1 protease inhibitor project, biochemical, quenched peptide fluorescence, cherry-pick (AID 488789).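 Further: more negative means stronger trypsin inhibition.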

Entries with a potency or affinity are not part of this list. Inconclusive results are not listed. Activity calls are given as the source filed them.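 How the source made its calls: active means samples whose fitted half-maximal inhibition concentration is no more than ten times the top valid dose tested; inconclusive means flat response between -70 and -30, or invalid curve fit; inactive means flat within 30 of zero, potency above limit, or signal rising.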

Chain of Trypsin (Sus scrofa) (P00761 whole entry, looked up): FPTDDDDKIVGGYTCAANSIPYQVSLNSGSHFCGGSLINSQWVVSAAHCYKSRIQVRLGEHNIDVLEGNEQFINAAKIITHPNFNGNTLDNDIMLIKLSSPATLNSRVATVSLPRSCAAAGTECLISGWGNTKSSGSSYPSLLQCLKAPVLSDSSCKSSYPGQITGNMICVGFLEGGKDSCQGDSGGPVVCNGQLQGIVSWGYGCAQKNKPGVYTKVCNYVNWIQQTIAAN

Consider `O=C1NC2(C=Cc3c(ccc4ccccc34)O2)Oc2ccccc21` (configuration not stated), for which the result was inactive.

`COC(=O)C1CCCN1S(=O)(=O)c1ccc2ccccc2c1` (configuration not stated): the compound was called inactive.

For the compound `CCN(C(=O)COC(=O)c1cc(-c2cccs2)nc2ccccc12)C1CCS(=O)(=O)C1` (configuration not stated), the outcome was inactive.

On to `Cc1ccc(/C=N/NC(=O)c2nnn(-c3nonc3N)c2C(C)C)o1`, for which the outcome was inactive.

On to `O=C(N/N=C/C1CC=CCC1)c1ccc(O)cc1O` (configuration not stated), for which the outcome was inactive.

Consider `COc1ccccc1NC(=O)CN(c1ccc(C23CC4CC(CC(C4)C2)C3)cc1)S(C)(=O)=O`, for which the call was inactive.

`COc1ccccc1-c1nnc2sc(-c3ccc(N(C)C)cc3)nn12`: the result was inactive.

Turning to `CC(=O)c1ccc(-c2ccc(C(=O)N3CCC(C(N)=O)CC3)o2)cc1`, the compound was classed as inactive.

Regarding `CCn1nc(C)cc1C(=O)NC1CC(C)(C)Cc2c1cnn2-c1cccc(F)c1` (configuration not stated), the outcome was inactive.

For `C/C=C(/C)C(=O)O[C@H]1[C@@H](O)c2c(ccc3ccc(=O)oc23)OC1(C)C`, the compound was classed as inactive.

`O=C(/C=C/c1cn(-c2ccccc2)nc1-c1cccs1)NCCN1CCOCC1`: the outcome was inactive.

Consider `Cc1cccc(-c2nnc(SCc3ccc(C#N)cc3)n2Cc2ccco2)c1`, for which the compound was called inactive.

`COc1ccc(NS(=O)(=O)c2c(C)cc(C)cc2C)cc1`: the compound was classed as inactive.

Take `COc1ccc(CC(=O)OCC(=O)Nc2ccc(Br)cc2)cc1`: the call was inactive.

Regarding `O=C(C1=C[C@@H](C2CC2)C[C@@H](OCc2ccc(CO)cc2)O1)N1CCN(Cc2ccccc2)CC1`, the result was inactive.

For `Cc1cccc(NS(=O)(=O)c2ccc(C)c(C(=O)OCC(=O)Nc3cc(C)on3)c2)c1`, the compound was called inactive.

Regarding `O=C(C1CCC(=O)N(C2CC2)C1)N1CCN(c2ccccc2Cl)CC1` (configuration not stated), the compound was classed as inactive.

Values taken from PubChem BioAssay AID488789 (Broad Institute, 2010).
